Records with an inconclusive call do not appear. The source made the active and inactive calls. Calls come from the whole dose curve.
What was measured:
[1] = target: Acetylcholinesterase (Homo sapiens) (UniProt P22303); test: Acetylcholinesterase (AChE) small molecule antagonists: colormetric cell-based qHTS assay (AID 1347395); note: nearly all actives have a fitted effect of over 30% in size
Summary of the method: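 AChE inhibition read colorimetrically via DTNB–thiocholine in SH-SY5Y cells. Compound 30 min, substrate 90 min, both 37 C.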

[2] = target: Acetylcholinesterase (Homo sapiens) (UniProt P22303); test: Acetylcholinesterase (AChE) small molecule antagonists: enzyme-based qHTS assay (AID 1347397); details: Potency: AChE enzyme activity inhibition; outcome: AChE enzyme activity inhibition; note: nearly all actives have a fitted effect of over 55% in size
Summary of the method: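 Compound or DMSO vehicle was pin-transferred onto recombinant human AChE (50 mU/mL as dispensed) and left 30 min at room temperature. Acetylthiocholine with DTNB then started the reaction, read colorimetrically 10 min later.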

[3] = target: Acetylcholinesterase (Homo sapiens) (UniProt P22303); test: Acetylcholinesterase (AChE) small molecule antagonists: fluorescence cell-based qHTS assay (AID 1347398); details: Potency: AChE activity; outcome: AChE activity; note: nearly all actives have a fitted effect of over 50% in size
Summary of the method: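 Using neuroblastoma SH-SY5Y cells as the enzyme source, test chemicals are preincubated 30 min at 37 C; AChE-driven acetylthiocholine cleavage is then quantified by thiocholine-dependent Thiolite Green fluorescence after 40 min at room temperature.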

[4] = target: Acetylcholinesterase (Homo sapiens) (UniProt P22303); test: Acetylcholinesterase (AChE) small molecule antagonists: enzyme-based qHTS assay with human liver microsomes (AID 1347399); details: Potency: qHTS inhibition; outcome: qHTS inhibition; note: nearly all actives have a fitted effect of over 60% in size
Summary of the method: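 Recombinant human AChE (50 mU/mL in the enzyme mix) and human liver microsomes (0.25 mg/mL final) were preincubated with compound and NADPH (0.25 mg/mL final) for 30 min at 37 C. Acetylthiocholine/DTNB was then added; thiocholine was read colorimetrically after 10 min at room temperature.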

Measured: Potency

Acetylcholinesterase (Homo sapiens), sequence (P22303 whole entry, looked up): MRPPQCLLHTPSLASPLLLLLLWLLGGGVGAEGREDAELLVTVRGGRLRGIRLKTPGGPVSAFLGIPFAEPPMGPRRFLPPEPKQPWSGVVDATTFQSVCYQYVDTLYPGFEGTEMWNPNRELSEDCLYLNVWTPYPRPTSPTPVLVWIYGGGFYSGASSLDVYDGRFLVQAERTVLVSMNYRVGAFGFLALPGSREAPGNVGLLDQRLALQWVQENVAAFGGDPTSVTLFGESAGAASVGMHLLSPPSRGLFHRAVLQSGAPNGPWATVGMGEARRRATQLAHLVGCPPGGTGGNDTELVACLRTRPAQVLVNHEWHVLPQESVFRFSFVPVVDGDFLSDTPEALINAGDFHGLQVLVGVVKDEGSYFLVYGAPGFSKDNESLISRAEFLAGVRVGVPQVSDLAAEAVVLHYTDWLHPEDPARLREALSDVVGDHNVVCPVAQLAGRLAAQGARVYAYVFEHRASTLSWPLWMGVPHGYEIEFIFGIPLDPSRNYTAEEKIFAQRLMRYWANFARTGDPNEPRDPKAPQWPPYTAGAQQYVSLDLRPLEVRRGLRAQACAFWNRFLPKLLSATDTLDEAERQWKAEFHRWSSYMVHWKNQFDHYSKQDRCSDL

CN(C)C(=O)Nc1ccccc1
inactive: [1] | [2] | [3] | [4]

O=c1[nH]sc2ccccc12
inactive: [1] | [2] | [3] | [4]

COc1cccc([C@H](O)C2CCN(CCc3ccc(F)cc3)CC2)c1OC
inactive: [1] | [2] | [3] | [4]

Cc1cccc(C)c1NC(=O)c1ccccc1C(=O)O
inactive: [1] | [2] | [3] | [4]

CN(C)CCN(C)CCO
inactive: [1] | [2] | [3] | [4]

CCCCN1CCCC1C(=O)Nc1c(C)cc(C)cc1C (stereo not given)
inactive: [1] | [2] | [3] | [4]

C=C(C)C1CC=C(C)C(O)C1 (stereo not given)
inactive: [1] | [2] | [3] | [4]

Cc1cc(O)c(C(C)(C)C)cc1C(C)(C)C
inactive: [1] | [2] | [3] | [4]

CCOc1ccc2c(c1)C(C)CC(C)(C)N2 (stereo not given)
inactive: [1] | [2] | [3] | [4]

Nc1nc(-c2ccccc2)c(Br)c(=O)[nH]1
inactive: [1] | [2] | [3] | [4]

CN(C)c1ccc(C=O)cc1
inactive: [1] | [2] | [3] | [4]

CC(CN=Cc1ccccc1O)N=Cc1ccccc1O (stereo not given)
inactive: [1] | [2] | [3] | [4]

C=CC/C=C/C/C=C/C/C=C/C
inactive: [1] | [2] | [3] | [4]

OCCCc1cccnc1
inactive: [1] | [2] | [3] | [4]

O=S1(=O)CCCC1
inactive: [1] | [2] | [3] | [4]

CCOC(=O)c1ncn2c1CN(C)C(=O)c1cc(F)ccc1-2
inactive: [1] | [2] | [3] | [4]

CCOC(=O)/C=C(C)/C=C/C=C(C)/C=C/c1c(C)cc(OC)c(C)c1C
inactive: [1] | [2] | [3] | [4]

O=C(C(Cl)Cl)N1CCOC12CCCCC2
inactive: [1] | [2] | [3] | [4]

COc1c(Br)cc(Br)c(C)c1Br
inactive: [1] | [2] | [3] | [4]

CC(=O)OCC(=O)Nc1cc(C#N)cc(NC(=O)COC(C)=O)c1Cl
inactive: [1] | [2] | [3] | [4]

CC(O)C1CCCCC1 (stereo not given)
inactive: [1] | [2] | [3] | [4]

COC(=O)CCSCCC(=O)OC
inactive: [1] | [2] | [3] | [4]

CC(=O)OCC1=C(C(=O)O)N2C(=O)[C@@H](NC(=O)Cc3cccs3)[C@H]2SC1
inactive: [1] | [2] | [3] | [4]

O=C(O)C(=O)Cc1c[nH]c2ccccc12
inactive: [1] | [2] | [3] | [4]

COc1ccc(C(=O)Nc2nc3ccccc3c(NCc3ccccc3)c2C#N)cc1
inactive: [1] | [2] | [3] | [4]
